# Measured values: publication PMC5540273 (PLoS ONE, 2017)
# Assays:
# Conditions in all cases: concentration: 1 μM, replicates: in singlicate; n = 1
# [1] = tested on: HIPK4
# [2] = tested on: HPK1
# [3] = tested on: HUNK
# [4] = tested on: ICK
# [5] = tested on: IGF1R
# [6] = tested on: T1, IKK-alpha
# T1 construct: gene CHUK
# [7] = tested on: T2, IKK-beta
# T2 construct: gene IKBKB
# [8] = tested on: T3, IKK-epsilon
# T3 construct: gene IKBKE
# [9] = tested on: INSRR
# [10] = tested on: INSR
# 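Note: KINOMEscan kinase panel screen.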
Compound,%Inh [1] [%],%Inh [2] [%],%Inh [3] [%],%Inh [4] [%],%Inh [5] [%],%Inh [6] [%],%Inh [7] [%],%Inh [8] [%],%Inh [9] [%],%Inh [10] [%]
CN1c2ccc(-c3ccc(C(N)=O)cc3)cc2-c2[nH]ncc2S1(=O)=O,4,28,0,0,5,0,0,0,0,0
Cc1c(Cn2c(C)c(C)n3c(=O)cc(N4CCOCC4)nc23)cccc1C(F)(F)F [GSK2328680],0,33,0,0,0,7,0,0,52,0
O=C(Nc1n[nH]c2nc(-c3ccco3)c(Br)cc12)C1CCN(Cc2ccccc2)C1.O=C(O)[C@H](O)[C@@H](O)C(=O)O (stereo not shown) [SB-742034],1,0,33,22,0,0,26,19,0,12
FC(F)(F)c1ccccc1-c1cc(-c2c[nH]nc2-c2ccccn2)ccn1 [GW679396],0,0,0,3,0,0,0,100,0,0
COc1ccc(-c2coc3ccc(-c4nnc(C)o4)cc23)cc1,8,0,0,0,12,0,0,0,0,14
COc1cccc(CNC(=O)NC2CCN(c3ccnc(Nc4ccc(F)cc4)n3)C2)c1 (stereo not shown) [GSK1379723],0,40,0,21,4,44,14,0,18,0
Fc1ccc(-c2nn3cccc(F)c3c2-c2ccncc2)cc1 [GW475620],22,0,0,0,47,0,0,14,0,13
CNc1nc(-c2ccc3c(N)n[nH]c3c2)cc(N2C[C@@H](C(=O)Nc3ccccc3)CC[C@H]2C)n1 [GSK2298859],0,18,0,0,11,0,0,24,0,0
CCn1c(-c2c(N)noc2C)nc2cnccc21 [SB-737856],0,41,0,4,0,7,0,0,0,0
Cc1cnc(N)c(/C=C/c2cncc(C(=O)NCCc3ccc(Cl)cc3Cl)c2)c1.Cl [GSK190937],17,45,10,0,8,19,46,29,0,31
Cc1c(Cn2c3ccccc3n3c(=O)cc(N4CCOCC4)nc23)cccc1C(F)(F)F [GSK2306394],0,5,0,6,33,35,27,0,11,0
Fc1ccc(-c2nc3n(c2-c2ccncc2)CCS3)cc1 [GI98581],0,44,8,0,17,0,0,0,6,0
CC(C)c1ccc(O)cc1Nc1ccnc2ccc(C(F)(F)F)cc12 [GW482059],10,23,0,0,3,0,0,0,7,0
COc1ccc2cc(-c3nc(-c4ccccc4C(C)C)[nH]c3-c3ccncc3)ccc2c1 [SB-660566],0,37,0,22,9,19,26,14,1,5
Cn1cnc2c(N)ncnc21 [SKF-97623],0,33,17,0,46,0,0,0,0,0
Cc1ccc(NC(=O)Nc2ccc(Cl)c(C(F)(F)F)c2)cc1-c1ccc(C(=O)Nc2ccncc2)cc1 [GSK1398470],8,56,9,4,26,0,0,29,5,23
COC(=O)c1cccc(NC(=O)NC2CCN(c3ccnc(Nc4ccc(F)cc4)n3)C2)c1 (stereo not shown) [GSK1379725],0,51,0,17,0,0,5,0,0,0

Compound,%Inh [1] [%],%Inh [2] [%],%Inh [3] [%],%Inh [4] [%],%Inh [5] [%],%Inh [6] [%],%Inh [7] [%],%Inh [8] [%],%Inh [9] [%],%Inh [10] [%]
COc1ccc(Nc2nccc(NCCNC(=O)Nc3cc(C)ccc3C)n2)cc1 [GSK1379899],0,40,0,18,7,8,9,1,0,0
CNC(=O)c1ccc(C)c(-n2c(C)cc(OCc3ccc(F)cc3F)c(Br)c2=O)c1,0,0,0,0,0,0,0,0,6,0
Fc1ccc(-c2nc[nH]c2-c2ccncc2)cc1 [SB-217360],0,0,55,0,3,9,0,0,0,24
CNCc1ccc2nc(NC(=O)c3ccc(C(C)(C)C)cc3)cn2c1,5,12,19,27,0,8,6,15,2,9
Cc1nccc(-c2c(-c3ccc(F)cc3)ncn2CCCN2CCOCC2)n1.Cl [SB-282975],50,3,16,39,3,14,12,0,11,3
Cn1cncc1-c1cc2c(Nc3ccc(OCc4ccccc4)cc3)ncnc2cn1 [GW281179],0,25,8,5,4,0,6,4,0,2
CS(=O)(=O)Cc1ccc(Nc2nccc(-c3c(-c4cccc(NC(=O)C5CCCCC5)c4)nn4ncccc34)n2)cc1 [GSK350559],0,14,7,14,68,0,12,32,20,42
COC(=O)C(NC(=O)NC1CCN(c2ccnc(Nc3ccc(F)cc3)n2)C1)c1ccccc1 (stereo not shown) [GSK1379712],8,51,0,9,5,0,0,32,0,2
CC(=O)c1cccc(NC(=O)NC2CCN(c3ccnc(Nc4ccc(F)cc4)n3)C2)c1 (stereo not shown) [GSK1379710],0,50,0,5,0,4,1,33,0,12
Cc1ccc(NC(=O)Nc2ccccc2F)cc1-c1ccc(C(=O)Nc2ccncc2)cc1 [GSK1398477],0,44,31,18,0,0,6,19,11,16
O=C(Nc1n[nH]c2nc(-c3cccs3)c(Br)cc12)C1CC1 [SB-735297],10,16,0,24,0,0,9,0,0,0
CCc1ccc(-c2ccc3c(c2)-c2n[nH]cc2S(=O)(=O)N3C)cc1,23,16,34,0,0,0,0,0,0,0
O=c1cc(N2CCOCC2)nc2n(Cc3cccc(Cl)c3Cl)c3ccccc3n12 [GSK2299009],0,19,0,14,5,0,0,37,7,0
O=C1NC(=O)C(c2ccc(Cl)cc2)=C1Nc1cccc(Cl)c1 [SB-317651],0,12,0,28,0,0,0,0,0,11
Cn1cncc1C(=O)NC1CCN(c2ccnc(Nc3ccc(F)cc3)n2)C1 (stereo not shown) [GSK1379717],0,68,0,31,0,25,17,33,0,10
COc1ccc(CSc2nnc(-c3ccc4ncsc4c3)o2)cc1C(F)(F)F,0,0,1,0,0,0,0,0,1,0
COc1cccc(NC(=O)Nc2ccc(C)c(-c3ccc(C(=O)Nc4ccncc4)cc3)c2)c1 [GSK1398474],27,78,2,17,12,0,84,22,0,0
